Data taken from ChEMBL document CHEMBL3433997, “St. Jude Leishmania screening dataset” (2016).

Columns and labels:
Assay type in all cases: functional
[1] = biological target: Solute carrier family 2, facilitated glucose transporter member 1 (Homo sapiens) (UniProt P11166); assay: ST_JUDE_LEISH: Cytotoxicity at 2uM final concentration against transgenic Leishmania Mexicana promastigotes LmGLUT1 that are glucose transport deficient and complemented with the human glucose transporter GLUT1. Activity is measured by DNA content using SYBR green in vitro
Chain of Solute carrier family 2, facilitated glucose transporter member 1 (Homo sapiens) (P11166 whole entry): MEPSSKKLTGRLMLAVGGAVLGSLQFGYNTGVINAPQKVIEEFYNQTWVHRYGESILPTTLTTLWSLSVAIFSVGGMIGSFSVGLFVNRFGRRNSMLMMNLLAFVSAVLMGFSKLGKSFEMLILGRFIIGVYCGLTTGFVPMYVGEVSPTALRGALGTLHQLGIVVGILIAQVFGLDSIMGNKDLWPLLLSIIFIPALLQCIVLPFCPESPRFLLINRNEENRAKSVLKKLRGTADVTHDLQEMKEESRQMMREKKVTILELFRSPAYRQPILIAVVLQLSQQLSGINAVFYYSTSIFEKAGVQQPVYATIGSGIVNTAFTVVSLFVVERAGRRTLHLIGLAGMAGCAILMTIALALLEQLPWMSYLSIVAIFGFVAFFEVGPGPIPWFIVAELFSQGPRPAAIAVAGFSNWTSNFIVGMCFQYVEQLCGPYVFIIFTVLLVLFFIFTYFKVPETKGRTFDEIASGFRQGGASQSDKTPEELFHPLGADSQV

[2] = biological target: Hexose transporter 1 (Plasmodium falciparum) (UniProt O97467); assay: ST_JUDE_LEISH: Cytotoxicity at 2uM final concentration against transgenic Leishmania Mexicana promastigotes LmPfHT that are glucose transport deficient and complemented with the Plasmodium falciparum hexose transporter. Activity is measured by DNA content using SYBR green in vitro
[3] = biological target: Glucose transporter (Leishmania mexicana) (UniProt O61059); assay: ST_JUDE_LEISH: Cytotoxicity at 2uM final concentration against transgenic Leishmania Mexicana promastigotes LmGT2 that are glucose transport deficient and complemented with the L. Mexicana glucose transporter 2. Activity is measured by DNA content using SYBR green in vitro

Structure (SMILES)	inhibition [1]	inhibition [2]	inhibition [3]
CN(CCS(C)(=O)=O)Cc1ccc(-c2ccc3ncnc(Nc4ccc(OCc5cccc(F)c5)c(Cl)c4)c3c2)o1	2.97%	0.92%	-0.85%
Cc1cc(N2CCCC2)nc(Nc2ccc(NC(=O)Cc3ccccc3)cc2)n1	88.4%	95.2%	72.3%
O=C(Nc1ccsc1)Nc1cccc(-c2cccc(-c3nc4ccccc4[nH]3)c2)c1	9.79%	10.8%	4.27%
Cc1ccc(Nc2nc3cc(N(C)c4ccnc(Nc5cccc(CS(C)(=O)=O)c5)n4)ccc3o2)cc1	5.07%	4.21%	4.65%
COc1ccc(CNC(=O)c2cnc3c(O)cccc3c2Nc2cccc(NC(=O)c3ccc(Cl)c(Cl)c3)c2)cc1	74.7%	78.8%	76.6%
O=C(/C=C/c1cccc(Cl)c1)NCCCCCN1CCC(c2c[nH]c3ccccc23)CC1	3.67%	6.67%	0.06%
COc1ccc2nc(-c3ccccc3)cc(N/N=C/c3ccc([N+](=O)[O-])cc3)c2c1	6.36%	6.3%	2.43%
CCCNC(=O)c1cncc(-c2ccc(CNCCCc3ccccc3)cc2)c1	1.92%	1.6%	0.59%
CN1CCC(Oc2cc(NC(=O)Nc3ccc(-c4ccncc4)c(Cl)c3)ccc2Cl)CC1	16%	13.7%	9.26%
COc1ccccc1-c1cccc2c(NC(=O)Nc3ccc4nccc(N5CCN(C)CC5)c4c3)ccnc12	1.85%	2.74%	2.18%
Cc1cc(NCC2CCN(CC3CCCCC3)C2)nc(Nc2ccc(Br)cc2)n1 (stereo unspecified)	8.49%	7.88%	3.47%
CCN(CC)c1ccc(C(c2ccc(N(CC)CC)cc2)c2ccc([N+](=O)[O-])cc2)cc1	15.3%	10.4%	8.28%
COc1cc(NC(=O)c2cccc([N+](=O)[O-])c2)cc(S(=O)(=O)c2ccc(Cl)cc2)c1	-0.46%	-1.02%	0.68%
FC(F)(F)COc1ccc2ccccc2c1CCNCCCCNCCc1c(OCC(F)(F)F)ccc2ccccc12	105%	103%	107%
CCOc1ccc2[nH]c(C)cc(=NN=Cc3ccccc3Cl)c2c1	12.3%	8.94%	5.71%
COc1ccc(C(C(=O)NC2CCN(C[C@H](O)c3ccnc4ccc(OC)cc34)CC2)N2CCc3ccccc3C2)cc1 (stereo partly specified)	2.66%	2.33%	2.69%

Structure (SMILES)	inhibition [1]	inhibition [2]	inhibition [3]
Cc1cc(C2CCN(CCCCNC(=O)c3ccc(-c4ccc(C#N)cc4)cc3)CC2)c(C)cc1O	4.77%	3.77%	4.8%
CN(C)CCC1CCN(CCS(=O)(=O)c2cccc(Nc3ncc(-c4cccc(F)c4)cn3)c2)CC1	-2.08%	0.49%	9.03%
Cc1ccc(/C=C/C(=O)NC2CCC(N3CCC(c4ccccc4C)CC3)CC2)cc1F (stereo unspecified)	15.1%	17.5%	13.7%
CCOc1cc(NC(=O)Nc2ccnc3ccccc23)cc(OC)c1	12.6%	10.5%	7.94%
O=C(NCC1CCC1)c1cnc(Nc2cccc(Cl)c2)nc1N1CCC1	14.5%	12.8%	12.4%
CCCCc1ccc(Cc2cnc3nc(N)nc(N)c3c2C)cc1	11.6%	23%	15.6%
COc1ccc2nccc([C@@H](O)CN3CCC(NC(=O)c4ccc(OC)c(N)c4)CC3)c2c1	14.9%	16.7%	11.5%
CC(=O)N(C)c1cccc(C(=O)Nc2ccc(-c3cccc(-c4nc5cc(C(F)(F)F)ccc5[nH]4)c3)cc2)c1	11.5%	10.1%	9.62%
CC(CN1CCN(C)CC1)C(=O)Nc1ccc(-c2ccc(-c3nc4ccccc4[nH]3)s2)cc1 (stereo unspecified)	5.66%	5.15%	3.56%
CCn1c(Sc2ccc([N+](=O)[O-])c(C#N)c2)nnc1-c1cccc(Cl)c1	1.53%	0.29%	-1.08%
O=C(Nc1ccc2c(c1)CNCC2)c1ccc(-c2ccc(Cl)cc2)cc1	105%	95.6%	84%
Cc1ccc(C(C(=O)Nc2ccc(N3CCNCC3)c(Cl)c2)c2ccccc2)cc1 (stereo unspecified)	4.78%	0.84%	1.72%
O=S(=O)(NCCN1CCCC1)c1ccc(-c2cccc(CNCc3ccc(F)cc3)c2)s1	6.73%	2.44%	-1.98%
CC1(C(=O)Nc2ccc([N+](=O)[O-])cc2O)CC2c3ccccc3C1c1ccccc12 (stereo unspecified)	2.18%	3.79%	0.74%
CCCCCCN1CCC(NCc2ccc(CN(C)C)cc2)CC1	0.45%	2.27%	-7.52%
COCCn1c(Sc2ccc(C#N)c([N+](=O)[O-])c2)nnc1-c1ccc(N(C)C)cc1	13%	13.5%	11.7%
